Measurements taken from PubChem BioAssay (Tox21).
Records with an inconclusive call do not appear. Activity calls are given as the source filed them. Unless noted, calls follow the shape of the dose curve; as a rule, active = well fitted curve in the direction sought with a large enough effect in the repeat runs; inconclusive = weak or mixed curves; inactive = no such curve, though single readings can be large; an effect the other way counts as inactive or inconclusive.

How the values were obtained:
[1] = qHTS assay to identify small molecule antagonists of the thyroid receptor (TR) signaling pathway - cell viability counter screen (AID 743064); also: nearly all actives have a fitted effect of over 50% in size
Summary of the method: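 Compounds were tested on GH3.TRE-Luc cells in the presence of T3 at 1 nM final. Following 23.5 h at 37 °C, cell viability was quantified by CellTiter-Fluor.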

[2] = qHTS assay to identify small molecule antagonists of the thyroid receptor (TR) signaling pathway (AID 743065); also: series mostly up to about 70 µM; nearly all actives have a fitted effect of over 55% in size
Summary of the method: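 GH3.TRE-Luc rat pituitary cells (two TREs driving luciferase) were dosed with compound, then stimulated with 1 nM T3 (final) for 23.5 h at 37 C. ONE-Glo luminescence was the read-out, with CellTiter-Fluor fluorescence as the cytotoxicity counter-screen.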

[3] = system: thyroid hormone receptor (rat, GH3 cells); experiment: qHTS assay to identify small molecule agonists of the thyroid receptor (TR) signaling pathway (AID 743066; calls by dose curve)
[4] = qHTS assay to identify small molecule antagonists of the estrogen receptor alpha (ER-alpha) signaling pathway - cell viability counter screen (AID 743074; calls by dose curve;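 also: HEK293 cells carrying ER-alpha-UAS-bla reporter stimulated with 17beta-estradiol; nearly all actives have a fitted effect of over 45% in size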)
[5] = qHTS assay to identify small molecule antagonists of the estrogen receptor alpha (ER-alpha) signaling pathway using the BG1 cell line - cell viability counter screen (AID 743081);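 also: compound given together with 17beta-estradiol as the ER stimulus; series mostly up to about 70 µM; nearly all actives have a fitted effect of over 45% in size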
[6] = target: Aromatase (Homo sapiens) (UniProt P11511); experiment: qHTS assay to identify aromatase inhibitors (AID 743083); also: series mostly up to about 70 µM; nearly all actives have a fitted effect of over 55% in size
[7] = target: Estrogen receptor (Homo sapiens) (UniProt P03372); experiment: qHTS assay to identify small molecule antagonists of the estrogen receptor alpha (ER-alpha) signaling pathway (AID 743069; active = well fitted curve in the direction sought with a large enough effect in the signal ratio in the repeat runs, not every such curve was filed as active; the % refers to the signal ratio)
Summary of the method: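 Beta-lactamase FRET fluorescence is read after 2 hr at room temperature with LiveBLAzer B/G substrate. Before that, ER-alpha-bla HEK293 cells sit 4 hr after plating, then receive compound plus 17beta-estradiol and incubate 18 hr at 37C.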

[8] = target: Estrogen receptor (Homo sapiens) (UniProt P03372); experiment: qHTS assay to identify small molecule agonists of the estrogen receptor alpha (ER-alpha) signaling pathway (AID 743075; calls by dose curve;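 also: HEK293 GripTite cells with ER-alpha and UAS-driven beta-lactamase reporter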)
[9] = target: Estrogen receptor (Homo sapiens) (UniProt P03372); experiment: qHTS assay to identify small molecule agonists of the estrogen receptor alpha (ER-alpha) signaling pathway using the BG1 cell line (AID 743079); also: nearly all actives have a fitted effect of over 20% in size
[10] = qHTS assay to identify small molecule antagonists of the estrogen receptor alpha (ER-alpha) signaling pathway using the BG1 cell line (AID 743080; calls by dose curve;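 also: BG1 cells stimulated with 17beta-estradiol alongside compound; series mostly up to about 70 µM; nearly all actives have a fitted effect of over 25% in size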)
Summary of the method: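 BG1Luc4E2, endogenous ER-alpha, 4xERE-luc; 5 d charcoal-stripped FBS, phenol red free; 24 h plating; cpd + 17beta-estradiol 21.5 h, 37 C/5% CO2; CellTiter-Fluor viability 30 min, then ONE-Glo luciferase 30 min RT.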
% is scaled to controls: 0 for no effect and ±100 for the full control effect.

Sequence of Estrogen receptor (Homo sapiens) (P03372 whole entry, looked up): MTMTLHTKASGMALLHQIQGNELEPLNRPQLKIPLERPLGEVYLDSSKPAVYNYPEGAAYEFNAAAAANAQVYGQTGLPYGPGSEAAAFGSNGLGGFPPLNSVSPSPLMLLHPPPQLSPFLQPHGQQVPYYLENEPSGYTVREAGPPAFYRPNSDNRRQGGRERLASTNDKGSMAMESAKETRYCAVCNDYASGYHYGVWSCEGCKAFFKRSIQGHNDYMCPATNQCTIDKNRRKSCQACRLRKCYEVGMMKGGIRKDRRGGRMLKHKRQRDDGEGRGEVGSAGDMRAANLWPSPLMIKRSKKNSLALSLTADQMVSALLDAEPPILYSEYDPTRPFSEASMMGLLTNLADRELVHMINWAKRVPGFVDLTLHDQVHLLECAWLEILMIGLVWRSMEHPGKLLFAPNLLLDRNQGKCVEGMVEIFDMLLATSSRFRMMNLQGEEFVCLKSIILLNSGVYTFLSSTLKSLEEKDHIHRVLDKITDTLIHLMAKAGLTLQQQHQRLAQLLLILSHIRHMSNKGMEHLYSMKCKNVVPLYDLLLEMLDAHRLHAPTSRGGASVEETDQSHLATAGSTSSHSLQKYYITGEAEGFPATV
Sequence of Aromatase (Homo sapiens) (P11511 whole entry, looked up): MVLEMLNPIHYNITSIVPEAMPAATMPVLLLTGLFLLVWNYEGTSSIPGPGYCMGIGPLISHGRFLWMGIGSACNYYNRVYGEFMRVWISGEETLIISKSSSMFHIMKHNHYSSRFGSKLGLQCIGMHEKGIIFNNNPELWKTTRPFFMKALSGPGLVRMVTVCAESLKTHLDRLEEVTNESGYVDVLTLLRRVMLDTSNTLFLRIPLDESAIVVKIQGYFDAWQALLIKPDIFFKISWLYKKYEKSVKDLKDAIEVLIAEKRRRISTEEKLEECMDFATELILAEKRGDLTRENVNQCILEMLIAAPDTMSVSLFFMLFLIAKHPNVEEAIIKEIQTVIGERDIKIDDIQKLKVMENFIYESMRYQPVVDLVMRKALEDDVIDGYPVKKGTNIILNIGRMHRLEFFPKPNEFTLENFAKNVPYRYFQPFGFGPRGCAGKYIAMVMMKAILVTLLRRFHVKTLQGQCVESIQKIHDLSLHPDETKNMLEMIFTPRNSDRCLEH

CC(=O)OCC(=O)[C@@]1(O)CCC2C3CCC4=CC(=O)CC[C@]4(C)C3[C@@H](O)C[C@@]21C (stereo partly specified)
inactive: Potency [1] | Potency [2] | outcome [3] | outcome [4] | Potency [5] | Potency [6]

FC(F)OC(Cl)C(F)(F)F (stereo unspecified)
inactive: Potency [1] | Potency [2] | outcome [3] | outcome [4] | Potency [5] | Potency [6]

CCCCOCCOCCOCCCC
inactive: Potency [1] | Potency [2] | outcome [3] | outcome [4] | Potency [5] | Potency [6]

CCC(C)S (stereo unspecified)
inactive: activity change, negative = cytotoxic [1] 23.6% [at 3.79 µM] | activity, negative = inhibition [2] 10.9% [at 3.79 µM] | activation [3] 1.37% [at 3.63 µM] | activity change, negative = cytotoxicity [5] 11% [at 3.79 µM] | activity, negative = inhibition [6] 7.68% [at 3.79 µM]

CC(=O)Nc1ccc(S(N)(=O)=O)cc1
inactive: Potency [1] | outcome [3] | outcome [7] | outcome [4] | Potency [8] | Potency [9] | outcome [10] | Potency [5] | Potency [6]

N=C(N)c1ccc2cc(OC(=O)c3ccc(N=C(N)N)cc3)ccc2c1
inactive: Potency [1] | outcome [3] | outcome [7] | outcome [4] | Potency [8] | Potency [9] | outcome [10] | Potency [5] | Potency [6]
